# Shown are actives, neighbours in structure and some others; about 22% of the full set was active somewhere.
# E-sel TNF inh: TNF alpha driven E-selectin expression inhibition | HUVEC TNFa-induced E-selectin immunofluorescence, high content | inhibition, % at 2 µM | hit rate 0.71% among 120,000;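 active = inhibition above the batch mean plus 3 SD, and confirmed as a hit on visual image review, cut at about 43% in these data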;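 note: 0% = TNF-stimulated DMSO wells and 100% = unstimulated control wells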
# CYP2C9 inhib: inhibitors of human CYP2C9; P11712; CYP2C9 Supersomes, luciferin-H conversion, luminescence; inhibition, % at 5 µM; hit rate 20% among 96,000; AID 777;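 active = blocking of liver enzyme CYP2C9 beyond about 50% at 5 µM, limit read from the data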
# Target sequence (P11712 whole entry, looked up): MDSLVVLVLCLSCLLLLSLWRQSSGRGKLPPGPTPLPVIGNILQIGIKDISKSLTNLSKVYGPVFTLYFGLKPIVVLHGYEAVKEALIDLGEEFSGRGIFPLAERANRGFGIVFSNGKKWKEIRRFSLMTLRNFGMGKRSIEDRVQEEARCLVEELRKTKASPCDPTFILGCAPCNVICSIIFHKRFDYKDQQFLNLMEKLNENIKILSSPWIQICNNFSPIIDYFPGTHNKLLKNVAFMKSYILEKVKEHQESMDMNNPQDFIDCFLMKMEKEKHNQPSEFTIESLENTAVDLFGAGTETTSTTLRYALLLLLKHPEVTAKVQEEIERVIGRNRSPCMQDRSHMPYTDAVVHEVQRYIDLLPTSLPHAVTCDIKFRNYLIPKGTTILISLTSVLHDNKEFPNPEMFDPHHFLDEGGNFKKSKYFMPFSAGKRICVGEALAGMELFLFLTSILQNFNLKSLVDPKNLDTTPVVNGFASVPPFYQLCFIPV
# cytoskel mod: cytoskeleton assembly modification. HUVEC TNFa F-actin phalloidin imaging, high content. inhibition, % at 2 µM. hit rate 0.18% among 91,000;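 active = inhibition above the batch mean plus 3 SD and confirmed as a hit by visual image inspection, cut at about 30% in these data, passing the limit was not always enough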
# CYP2C19 inhib: human CYP2C19 inhibition. CYP2C19 Supersomes, luciferin-H EGE luminescence, 30 min. inhibition, % at 5 µM. hit rate 21% among 96,000;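 active = CYP2C19 inhibition above a set limit at 5 µM in the primary screen, cut at about 50% in these data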;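 note: plate controls were negative control wells for no effect and 2.5 mM tranylcypromine positive control for full effect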
# CYP2C19 activ: activators of human cytochrome P450 2C19. P33261. recombinant CYP2C19, luciferin-H EGE luminescence; stronger effect = higher value; 0 = fully inhibited enzyme, 1 = untreated enzyme. activation factor at 5 µM. 96,000 tested, under 10 active. AID 1025;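 active = activation factor of at least 2 at 5 µM in the primary screen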;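 note: 0 = wells with 2.5 mM tranylcypromine and 1 = vehicle-only wells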
# CYP2C9 act: CYP2C9 (human) activation | P11712 | recombinant CYP2C9, luciferin-H conversion, luminescence; stronger effect = higher value; factor 1 = untreated enzyme, 0 = blocked | activation factor at 5 µM | hit rate 1.4% among 96,000 | AID 1024;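 active = activation factor of 2 or more for CYP2C9 at a 5 µM dose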;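 note: 0 = sulfaphenazole-blocked wells and 1 = vehicle-only wells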
# Active calls of the source: *; . = no result given.
SMILES,E-sel TNF inh,CYP2C9 inhib,cytoskel mod,CYP2C19 inhib,CYP2C19 activ,CYP2C9 act
CCc1cc(=O)oc2cc(OCC(=O)N(CC)CC)c(Cl)cc12,.,5,.,12,0.9,1
COc1ccc(C(C)=O)cc1COC(=O)c1ccc(N)c([N+](=O)[O-])c1,-11,.,.,.,.,.
COc1ccccc1N1CCN(CC(=O)c2c(C)[nH]c3cc(C)ccc23)CC1,.,4,12,62*,0.4,1
COc1ccc(CCN2CC(C#N)=C3c4cc(OC)c(OC)cc4CCN3C2)cc1OC,13,76*,14,65*,0.4,0.2
Cc1cc(C(F)(F)F)n2ncc(C(=O)O)c2n1,.,-99,5,-22,1.2,2*
c1ccc(-c2nn3nnnc3c3ccccc23)cc1,15,-18,-1,52*,0.5,1.2
CSc1nnc(-c2cc(C)on2)n1-c1ccccc1,59,.,.,.,.,.
CCOC(=O)CSc1nnc(-c2ccc(OC)cc2)n1CC,-16,27,-4,14,0.9,0.7
CC(NC(=O)COC(=O)CCc1ccccc1)c1ccccc1 (stereo not drawn),9,.,.,.,.,.
CS(=O)(=O)C1=C(O)C(=O)N(c2ccccc2)C1c1ccccc1 (stereo not drawn),-17,12,.,51*,0.5,0.9
CC(=O)c1cccc(NC(=O)CN2C(=O)COc3ccc(Cl)cc32)c1,0,62*,-2,38,0.6,0.4
COc1cc(S(=O)(=O)NCCN2CCOCC2)ccc1-n1cnnn1,-35,.,.,.,.,.
COc1ccc(N(C(=O)c2ccco2)S(=O)(=O)c2cc(OC)ccc2OC)cc1,15,72*,1,25,0.8,0.3
Cc1c(Cl)cccc1Nc1nc(N)nc(CN2CCc3ccccc3C2)n1,0,46,-2,33,0.7,0.5
Cc1ccc2c(c1)C1CCCC3C1N2CC(=O)N3Cc1ccccc1 (stereo not drawn),-20,100*,-12,99*,0,0
Cc1cc(OCC(=O)NCCCN2CCOCC2)cc(C)c1Cl,.,.,-8,.,.,.
CCCC(=O)Nc1ccc(N2CCN(C(=O)c3cccs3)CC2)cc1,4,45,.,28,0.7,0.6
CC(C)(/C=N/O)/[N+]([O-])=C/c1ccccc1C(F)(F)F,-2,-8,-1,14,0.9,1.1
CCOC(=O)Cn1nnnc1CN(Cc1ccc(OC)cc1)Cc1cc2cc(C)ccc2[nH]c1=O,4,.,-17,.,.,.
COc1cc(C2NC(C(=O)O)CS2)ccc1OCc1ccccc1C#N (stereo not drawn),-53,27,.,59*,0.4,0.7
COc1ccc(OCC(=O)Nc2ccccc2O)cc1,13,95*,4,99*,0,0.1
COc1ccccc1OCC(=O)Nc1sc2c(c1C(=O)NCC1CCCO1)CCC2 (stereo not drawn),25,96*,0,52*,0.5,0
Cc1nnc(SCC(=O)N2CC(=O)Nc3ccccc32)n1C,64*,1,2,4,1,1
CCOc1ccc(S(=O)(=O)Nc2ccc(O)c(Sc3ncn[nH]3)c2)cc1,17,.,-12,.,.,.
CSc1nc2ncc3c(n2n1)CC1c2ccccc2CCN1C3=O (stereo not drawn),36,55*,-17,72*,0.3,0.5
SMILES,E-sel TNF inh,CYP2C9 inhib,cytoskel mod,CYP2C19 inhib,CYP2C19 activ,CYP2C9 act
N#Cc1c(NC(=O)CN2C(=O)c3ccccc3C2=O)oc(-c2ccccc2)c1-c1ccccc1,-20,.,-8,.,.,.
O=C(CSc1nc2ccccc2c(=O)n1Cc1ccco1)N1CCCC1,-21,.,.,.,.,.
Cc1cccc2sc(NC(=O)CN(C)S(=O)(=O)c3cccs3)nc12,11,59*,1,94*,0.1,0.4
CCCCn1c(C)cc(C)c(S(=O)(=O)c2ccccc2C)c1=O,-2,41,19,53*,0.5,0.6
COc1ccc(OC)c(NC(=O)C2CCCCC2C(=O)O)c1 (stereo not drawn),.,-10,10,-9,1.1,1.1
COc1cc2c(cc1NC(=O)CSc1ccc(C)cc1)oc1ccccc12,0,48,0,23,0.8,0.5
COc1ccc(C(=O)CN2C(=O)NC3(CCCc4ccccc43)C2=O)cc1OC (stereo not drawn),100*,.,10,.,.,.
COc1cccc(-n2nnnc2S(C)(=O)=O)c1,10,2,22,16,0.8,1
COCCNC(=O)CN(c1ccc(C)cc1)S(=O)(=O)c1ccccc1,20,-11,0,12,0.9,1.1
O=C(O)C1C2C=CC(C2)C1C(=O)NCCc1ccncc1 (stereo not drawn),-11,23,1,78*,0.2,0.8
COc1cc(/C=C2/C(=N)N3C=CSC3=NC2=O)ccc1OCCCOc1ccccc1C,7,76*,39,8,0.9,0.2
O=C(Nc1ccc2c(c1)OCO2)Nc1ccc2c(c1)OCO2,-7,.,.,.,.,.
CCOC(=O)C(=O)c1csc(NC(=O)COc2ccc(N(C)S(=O)(=O)c3ccc(F)cc3)cc2)n1,-2,59*,-8,57*,0.4,0.4
O=c1c2[nH]c3ccccc3c2ncn1CCN1CCNCC1,0,5,14,19,0.8,0.9
O=C(c1ccc2c(c1)OCO2)N1CCc2ccccc2C1,.,16,-59,100*,0,0.8
CCOC(=O)C1Cn2c(nc3c(c2=O)C(C)(C)Cc2ccccc2-3)S1 (stereo not drawn),43,88*,-14,97*,0,0.1
COc1ccc(N(CC(=O)Nc2ccc3c(c2)OCCO3)S(C)(=O)=O)c(OC)c1,0,84*,.,26,0.7,0.2
COc1ccc2cc(C)c(SCC(=O)Nc3cc(C)on3)nc2c1,2,9,6,0,1,0.9
CCOC(=O)CSCc1c(C#N)c2ccccc2n1C,11,-8,-21,100*,0,1.1
O=C(CSC1=Nc2ccccc2C2=NC(CC(=O)NCc3ccco3)C(=O)N12)NCC1CCCO1 (stereo not drawn),.,-2,10,-9,1.1,1
O=S(Cc1cc(Sc2ccccc2)nc(-c2ccccc2)n1)c1ccccc1 (stereo not drawn),.,94*,0,98*,0,0.1
CC1=C(C(=O)OC2CCCCC2)C(c2ccco2)C2=C(CC(C)(C)CC2=O)N1 (stereo not drawn),16,3,-8,1,1,1
CC(=O)c1cc(-c2ccccc2)n(CC(=O)NCc2cccs2)c1C,-8,41,-14,88*,0.1,0.6
CCOC(=O)c1c(-c2ccccc2)csc1NC(=O)CSc1nnnn1C,.,80*,-4,45,0.6,0.2
COc1ccc(C(=O)Nc2nc(-c3cccs3)cs2)cc1,-21,41,5,25,0.7,0.6
CS(=O)(=O)N(CCc1ccccc1)CC(=O)NCc1ccco1,12,12,2,66*,0.3,0.9
CCOC(=O)c1c(C)[nH]c(O)c1C=Nc1ccc(C(F)(F)F)cc1,10,26,32,4,1,0.7
CC[n+]1c(/C=C2/C=C(C)CC(C)(C)C2)sc2ccc(OC)cc21,67*,26,-18,30,0.7,0.7
Cc1nnc(-c2cnn(-c3ccccc3)c2N)n1Cc1ccccc1,10,-10,2,-1,1,1.1
